Screens as filed in PubChem.
KDM4E inh: inhibitors of human JMJD2E histone demethylase. 230,000 compounds, 1.6% hits. B2RXH2. JMJD2E catalytic domain, FDH-coupled NADH fluorescence (FDH is formaldehyde dehydrogenase). Potency, µM (titrated, usually from 57.1 µM), hits mostly inhibitors. AID 2147; active = well fitted inhibition curve with a large enough effect, not every such curve was filed as active; inconclusive = small, poorly fitted or top-dose-only effect, or another doubt; inactive = no such curve, though single readings can be large or run the other way; note: nearly all actives have a fitted effect of over 50% in size
CtBP-E1A blk: blocks the CtBP interaction with E1A; AlphaScreen GST-E1A/His-CtBP binding, 1536-well; active compounds read low; activity change, % (test concentration not listed); 340,000 compounds, 0.49% hits
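Homogeneous bead-based format: GST-tagged E1A captured on glutathione donor beads, His-tagged CtBP on nickel acceptor beads; compounds precede bead addition by 2 h at 37 °C.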
L3MBTL1 block: inhibitors of human L3MBTL1 | AlphaScreen L3MBTL1–H3K9me1 peptide binding | Potency, µM (highest dose often 57.1 µM), hits mostly inhibitors | Q9Y468 | 230,000 compounds, 0.66% hits; active = well fitted inhibition curve with a large enough effect; inconclusive = small, poorly fitted or top-dose-only effect; inactive = no such curve, though single readings can be large or run the other way; note: nearly all actives have a fitted effect of over 60% in size
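Displacement of a biotinylated histone H3(1-15) peptide monomethylated at Lys9 (75 nM) from L3MBTL1 (50 nM) was measured by AlphaScreen after a 30 min room-temperature compound incubation; cefsulodin titration served as intraplate control.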
Six1-Eya2 blk: Six1/Eya2 interaction inhibition; 360,000 compounds, 0.56% hits; AlphaScreen GST-Six1/His-Eya2 binding, biochemical; active compounds read low; activity change, % (test concentration not listed); AID 651725; Q15475+O00167
Target sequence (O00167 whole entry, looked up): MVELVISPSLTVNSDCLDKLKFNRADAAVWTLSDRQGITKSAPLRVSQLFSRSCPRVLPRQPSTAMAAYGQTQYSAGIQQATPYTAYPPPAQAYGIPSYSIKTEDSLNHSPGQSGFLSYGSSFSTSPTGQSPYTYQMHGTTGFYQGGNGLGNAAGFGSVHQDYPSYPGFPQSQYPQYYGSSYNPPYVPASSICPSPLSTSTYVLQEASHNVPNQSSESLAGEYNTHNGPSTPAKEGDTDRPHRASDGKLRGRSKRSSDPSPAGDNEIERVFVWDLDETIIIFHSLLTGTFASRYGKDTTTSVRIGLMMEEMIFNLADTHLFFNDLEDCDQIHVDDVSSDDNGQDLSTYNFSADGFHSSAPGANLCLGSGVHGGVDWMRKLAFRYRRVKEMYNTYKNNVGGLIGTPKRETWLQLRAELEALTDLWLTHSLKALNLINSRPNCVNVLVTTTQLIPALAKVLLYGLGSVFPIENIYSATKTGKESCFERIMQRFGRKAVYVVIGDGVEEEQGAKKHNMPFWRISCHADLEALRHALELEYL
Target sequence (Q15475 whole entry, looked up): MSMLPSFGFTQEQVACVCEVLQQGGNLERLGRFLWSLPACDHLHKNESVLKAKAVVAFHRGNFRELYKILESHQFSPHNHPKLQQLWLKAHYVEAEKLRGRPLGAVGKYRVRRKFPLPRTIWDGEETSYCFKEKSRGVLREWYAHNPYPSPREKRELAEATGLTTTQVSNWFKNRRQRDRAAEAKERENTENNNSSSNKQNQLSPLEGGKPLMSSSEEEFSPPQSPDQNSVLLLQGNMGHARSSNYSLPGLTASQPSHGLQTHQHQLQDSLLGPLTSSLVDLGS
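Compounds are tested against tagged Six1 and Eya2 proteins bridged by glutathione donor and nickel acceptor beads; after a one-hour incubation at 37 °C without light, AlphaScreen emission is recorded.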
Hits are given with their value; . = inactive; ? = inconclusive; / = no result shown; ! = not active in a repeat; [ ] = dose if it differs, or a comment. Many of the other results were omitted from the sample, so hits are more common in it than they were. Cut-off read from the data, not from the text of the source, unless noted: active = activity change below about -65%; inconclusive = mostly about -30% to -63%; inactive = weaker than that.

SMILES | KDM4E inh | CtBP-E1A blk | L3MBTL1 block | Six1-Eya2 blk
COC(=O)NC(c1ccccc1)C1(C(=O)OC)C(=O)Cc2ccccc21 (stereo not drawn) | . | / | / | /
CCOC(=O)C1CCN(S(=O)(=O)c2ccc3c4c2CC(=O)N4CC(C)S3)CC1 (stereo not drawn) | / | . | . | .
COc1ccccc1NS(=O)(=O)c1cc(C(=O)NCC(C)(C)N2CCOCC2)ccc1C | / | . | . | .
CN(C)c1ccc(P(=O)(OCc2ccccc2)C(O)c2ccncc2)cc1 (stereo not drawn) | 20µM | . | . | .
COc1ccc(Cc2nnc(N/N=C/c3ccc(O)cc3O)[nH]c2=O)cc1OC | . | -93 | 3.5µM | -88
Cc1cccc(N2CCN(C(=O)CSc3ccsc3[N+](=O)[O-])CC2C)c1 (stereo not drawn) | . | . | 32µM | .
Oc1c(Cl)cc(CN2CCOCC2)c2cccnc12 | / | / | ? | -89
CCN(CC(=O)NC1CCCC1)S(=O)(=O)c1ccc(Br)cc1 | / | . | / | .
O=C(N/N=C/c1ccc(O)c2ncccc12)c1cccc(Br)c1 | . | -92.1 | 7.94µM | -82.2
Cc1cccc(C2CN(C)CCc3c2cc(O)c(O)c3Cl)c1 (stereo not drawn) | 13µM | . | . | .
C/C(=N\Nc1nnc2c3ccccc3n(C)c2n1)c1ccc(C)o1 | . | . | . | .
Cc1ccc2ccc3cccnc3c2n1 | / | -90 | / | ?
NC(=O)c1ccnc2c(O)cccc12 | / | / | 14.1µM | /
O=c1[nH]n(-c2ccccc2)c(=O)c2ccccc12 | . | . | . | .
Nc1ccccc1-c1ccccc1N | . | . | . | .
Cc1[nH]c(=O)[nH]c(=O)c1/C=N/NC(=O)[C@@H](N)CC(C)C | ? | . | . | -87
CCOC(=O)C1=C(C)N(c2ccccc2)C(=O)/C1=C\c1ccc(O)c(OC)c1 | 4.5µM | . | / | .
CCOC(=O)C1=C(CC)OC(N)=C(C#N)C1c1cccs1 (stereo not drawn) | ? | . | / | .
Cc1ccccc1-c1noc(C(C)NC(=O)c2ccco2)n1 (stereo not drawn) | / | . | / | .
O=C(O)c1ccc(N2C(=O)/C(=C/C=C/c3ccccc3)SC2=S)cc1 | . | . | . | .
O=C(/C=C/c1ccc(Cl)c(Cl)c1)NC1=NCCS1 | . | . | . | .
Cc1cccc(N=C2NC(=O)S/C2=C\c2ccco2)c1 | . | . | ? | .
CCCC[C@@H]1C[C@H]1C(NC(=O)c1ccccc1)c1ccc(-c2ccccc2)cc1 (stereo partly drawn) | . | / | / | /
COc1ccc([C@H]2/C=C\CN(Cc3ccc(N(C)C)cc3)[C@@H](C)C(=O)N2Cc2ccc(F)cc2)cc1 | / | -65.1 | / | ?
C=C(C(C)=O)C(O)c1cccc(OC)c1 (stereo not drawn) | . | / | / | /
SMILES | KDM4E inh | CtBP-E1A blk | L3MBTL1 block | Six1-Eya2 blk
C=CCOC(=O)N[C@H](/C(C(=O)OC)=C(\C)NCc1ccccc1)c1cccc(C(F)(F)F)c1 | . | / | / | /
O=C(N/N=C/c1ccncc1)c1cccs1 | / | . | / | .
COc1cc(/C=C/C(=O)O)ccc1O | ? | . | / | .
O=C(COC(=O)c1cc(S(=O)(=O)N2CCOCC2)ccc1Cl)Nc1ccccc1Cl | / | . | . | .
CCN(CC)CCCN1C=C2C(=O)C(C)(OC(=O)CCC(=O)OC)C(=O)C=C2C=C1C1CC1 (stereo not drawn) | ? | . | / | .
COC(=O)c1cc(C(=O)OC)[nH]n1 | . | / | . | .
CC(C)C(=O)NC(c1ccc(Cl)cc1Cl)c1ccc2cccnc2c1O (stereo not drawn) | / | / | .[2.29 µM] | .
CC1=CC(C)(C)Nc2ccc(C)cc21 | 14µM | . | . | .
CC(C)(C)c1cc(C(=O)/C=C/c2ccc(C(=O)O)cc2)cc(C(C)(C)C)c1 | . | / | / | /
O=C1c2cccc(Sc3ccccc3)c2C(=O)c2c(Sc3ccccc3)cccc21 | ? | ? | . | ?
Cc1ccc(Nc2cc(C)nn2-c2nc(C)cc(=O)[nH]2)cc1 | ? | -81 | . | -82
CCOC(=O)CCCCC(=O)c1[nH]c(=O)[nH]c1CSc1nc(C)cc(C)n1 | . | . | . | .
COc1ccc(N2C(=O)CC(Sc3ncn[nH]3)C2=O)c(OC)c1 (stereo not drawn) | 2.8µM | . | . | .
C=C(C)C(=O)/C=C/C=C/c1ccccc1 | . | / | / | /
Cc1cccc(NC(=O)CNC(=O)CSc2ncccn2)c1C | / | . | . | .
O=C(CCc1cccc(Cl)c1)NC1CCCN(Cc2ccccc2F)C1 (stereo not drawn) | / | . | . | .
Cc1ccc(S(=O)(=O)N(C(=O)c2ccncc2)c2ccc(OC(=O)c3ccncc3)c3ccccc23)c(C)c1 | ? | . | / | .
CC1=CC(C)(C)Nc2ccc(OC(=O)CN3C(=O)CCC3=O)cc21 | ? | . | / | .
CN1C2CCC1/C(=C\c1ccc(F)cc1)C(=O)/C2=C/c1ccc(F)cc1 | . | . | . | .
C=CCNc1nc(=S)[nH]c2cc(OC)c(OC)cc12 | . | -74 | . | -83
N#CC1=C(N)SC(N)=C(C#N)C1c1ccoc1 | ? | / | 5µM | /
Oc1ccccc1N=N/C(=N/Nc1ccccc1O)c1ccccc1 | / | . | . | .
CCOC(=O)CCCCC(=O)c1[nH]c(=O)[nH]c1CSc1nc(C)cc(=O)[nH]1 | . | . | 7.9µM | .
CC(=O)c1cccc(NC(=O)CSc2ncc(C(=O)Nc3ccccc3)c(=O)n2C)c1 | / | . | . | .
O=C(O)c1cccc(S(=O)(=O)Nc2ccccc2C(=O)NCCc2ccccc2)c1 | / | . | / | .
SMILES | KDM4E inh | CtBP-E1A blk | L3MBTL1 block | Six1-Eya2 blk
COC(=O)c1nnc(N[C@@H](Cc2c[nH]c3ccccc23)C(=O)OC)nc1C(=O)OC | . | / | / | /
O=c1[nH]cnc2c1sc1nc3c(c(-c4ccc(Cl)cc4)c12)CCC3 | . | -71 | / | ?
Cc1ccc(/C=C2/C(=O)c3ccc(C(=O)O)cc3C2=O)o1 | . | . | 1.6µM | ?
C=CCOc1c(Cl)cc(CNc2ccc(N(C)C)cc2)cc1OC | . | ? | 13µM | ?
COc1cc(O)c(C(C)=O)c(CC(=O)O)c1 | 25µM | . | / | ?
O=S(=O)(O)c1cc(O)c(N=Nc2ccc(O)cc2O)c2ccccc12 | / | -94 | / | -83
O=C(O)c1ccc(NS(=O)(=O)c2ccc3c(c2)C(=O)c2ccccc2C3=O)cc1 | . | ? | . | -72
O=C(/C=C/c1ccco1)NC(=S)Nc1ccc(N2CCCC2)cc1 | 11.2µM | . | ? | ?
Cc1ccc(/C=N/N(C)C2=NS(=O)(=O)c3ccccc32)cc1 | / | . | / | .
CCOc1ccc(CNc2ccc(N3CCCC3)cc2)cc1 | 16µM | ? | ? | ?
C#CCCCCCCCCCCCC(O)CC(O)COC(C)=O (stereo not drawn) | . | / | / | /
COc1ccc(S(=O)(=O)N2CCOC23CCN(S(=O)(=O)c2cc(F)ccc2F)CC3)cc1 | / | . | . | -69
Cc1cc(C(=O)NNC(=O)/C=C/c2ccco2)c(C)o1 | / | . | 7.9µM | ?
Cc1cccc(C)c1Nc1c(-c2ccccn2)nc2ccccn12 | . | / | ? | -84
N#C/C(=C\c1ccc(O)c(O)c1)C(=O)NCCc1ccccc1 | 14µM | . | . | .
Cc1ccc(NC(=O)CCC(=O)N/N=C/c2cc([N+](=O)[O-])ccc2O)cc1 | ? | -65 | . | -87
N[C@]1(C(=O)O)CCc2cc(P(=O)(O)O)ccc21 | 40µM | / | / | /
